{
  "source": "the supplement of paper PMC10338343",
  "note": "± gives the standard deviation.",
  "data": [
    {"tested_on": "MILI (PIWIL2) piRISC loaded with L1MC piRNA (26 nt)", "assay": "pre-steady-state target cleavage rate (min^-1); guide: L1MC piRNA 5'p-UAACUAAAUACUAUGCAAGCUGUAGG; higher = faster piRNA-guided slicing of the target", "settings": "auxiliary factor: 500 nM mouse GTSF1", "experimental": "(§1)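 Cleave-'n-Seq: a library of target RNAs (target site embedded in constant flanks, ACAGCATTCCGCGTTAGTGATATCCG... 5' flank; DNA-blocked outside the site) at 0.1 nM was incubated with 1 nM active mouse MILI or MIWI piRISC (synthetic 5'-monophosphorylated piRNA guide) with or without 500 nM mouse GTSF1 at 33 °C for 1 min to 16 h. Uncleaved targets were sequenced and normalised to non-target controls, and the pooled three trials were fitted to a burst-and-steady-state model to give the pre-steady-state cleavage rate (min^-1; k3 is constrained to at most 1e-4). Sequence is the target site only; target names encode pairing extent (gX:gY) and contiguous / 1-mismatch / 2-mismatch / bulge geometry. Fits with R² ≤ 0 are excluded.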", "values": [
      {"sequence": "UCCUGGAUCUGCUUGGAUAGUAUUUAGUUA", "pre-steady-state target cleavage rate": "0.165 ± 0.019"},
      {"sequence": "UCCUGGAUGAGCUUCGCAUAGUAUUUAGUUA", "pre-steady-state target cleavage rate": "0.258 ± 0.02"},
      {"sequence": "UCCUGGAUGUCGAUGCAUAGUAAUUUGUUA", "pre-steady-state target cleavage rate": "0.00959 ± 0.0053"},
      {"sequence": "UCCUCCUACAGCUUGCAUAGCAUUUAGUUA", "pre-steady-state target cleavage rate": "0.0883 ± 0.013"},
      {"sequence": "UCCUGGAUGUGCUUGCAUUGUAUUUUGUUA", "pre-steady-state target cleavage rate": "0.0555 ± 0.015"},
      {"sequence": "UCCUGGAUCAGCUUGCAAUGUAUUUAGUAA", "pre-steady-state target cleavage rate": "0.0826 ± 0.014"},
      {"sequence": "UCCUGGAUGAGCAUGCAUAGUAUUUAGUUA", "pre-steady-state target cleavage rate": "0.199 ± 0.016"},
      {"sequence": "UCCUGGAUGUCGUUGCAUAGUAUUUAGUGA", "pre-steady-state target cleavage rate": "0.193 ± 0.034"},
      {"sequence": "UCCUGGAUCAGCUUGCAUACUAAUUAGUUA", "pre-steady-state target cleavage rate": "0.0215 ± 0.0055"},
      {"sequence": "UCCUGCUACAGCUUGCAUAAGUAUUUAGUUA", "pre-steady-state target cleavage rate": "0.0171 ± 0.0064"},
      {"sequence": "UCCUCCUACAGCUUGCAUAGUAUUUAGUAA", "pre-steady-state target cleavage rate": "0.246 ± 0.021"},
      {"sequence": "UCCUCCUACAGCUUGCAAAGUAUUUAGUUA", "pre-steady-state target cleavage rate": "0.167 ± 0.014"},
      {"sequence": "UCCUCCUACAGCUUGCUUAGUAUUUUGUUA", "pre-steady-state target cleavage rate": "0.133 ± 0.016"},
      {"sequence": "UCCUGGAUCAGCUUCGUUAGUAUUUAGUUA", "pre-steady-state target cleavage rate": "0.0434 ± 0.0096"},
      {"sequence": "UCCUGCUACAGCUUGGCAUAGUAUUUAGUUA", "pre-steady-state target cleavage rate": "0.307 ± 0.051"},
      {"sequence": "UCCUGGAUGUCCUUGCAUAGUAAAAAGUAA", "pre-steady-state target cleavage rate": "0.00651 ± 0.0043"},
      {"sequence": "UCCUGGUACAGCAAGCAUAGUAUUUAGUAA", "pre-steady-state target cleavage rate": "0.239 ± 0.029"},
      {"sequence": "UCCUCCUAGUGCUUGCAUAGUAUUUAGUAA", "pre-steady-state target cleavage rate": "0.114 ± 0.019"},
      {"sequence": "UCCUGCUACAGCUUGCCUAGUAUUUAGUUA", "pre-steady-state target cleavage rate": "0.222 ± 0.015"},
      {"sequence": "UCCUGCUACAGGUUGCAUAGUUUUUAGUUA", "pre-steady-state target cleavage rate": "0.0345 ± 0.007"},
      {"sequence": "UCCUGGAUGUCCUUGCAAAGUAUUAAGUUA", "pre-steady-state target cleavage rate": "0.0398 ± 0.0098"},
      {"sequence": "UCCUGGUACAGCUGGCAUAGUAUUUAGUUA", "pre-steady-state target cleavage rate": "0.199 ± 0.022"},
      {"sequence": "UCCUGGAUGUCGAACCAUAGUAUAUAGUAA", "pre-steady-state target cleavage rate": "< 0.0001"}
    ]},
    {"tested_on": "MILI (PIWIL2) piRISC loaded with L1MC piRNA (26 nt)", "assay": "pre-steady-state target cleavage rate (min^-1); guide: L1MC piRNA 5'p-UAACUAAAUACUAUGCAAGCUGUAGG; MIWI and MILI are mouse PIWI proteins and EfPiwi is from a freshwater sponge; tags in brackets are library labels; higher = faster piRNA-guided slicing of the target", "settings": "auxiliary factor: none (no GTSF1)", "experimental": "as §1", "values": [
      {"sequence": "UCCUGGAUCUGCUUGGAUAGUAUUUAGUUA", "pre-steady-state target cleavage rate": "0.0102 ± 0.0026"},
      {"sequence": "UCCUGGAUGAGCUUCGCAUAGUAUUUAGUUA", "pre-steady-state target cleavage rate": "0.00539 ± 0.0022"},
      {"sequence": "UCCUGGAUGUCGAACCAUAGUAUUUUCAAA [g6:g15:cont:t1A]", "pre-steady-state target cleavage rate": "< 0.0001"},
      {"sequence": "UCCUGGAUCAGCUUGCAAUGUAUUUAGUAA", "pre-steady-state target cleavage rate": "0.00611 ± 0.0022"},
      {"sequence": "UCCUGGAUGAGCAUGCAUAGUAUUUAGUUA", "pre-steady-state target cleavage rate": "0.00939 ± 0.0029"},
      {"sequence": "UCCUGGAUGUCGUUGCAUAGUAUUUAGUGA", "pre-steady-state target cleavage rate": "0.00426 ± 0.0027"},
      {"sequence": "UCCUGGAUCAGCUUGCAUACUAAUUAGUUA", "pre-steady-state target cleavage rate": "0.00367 ± 0.0023"},
      {"sequence": "UCCUCCUACAGCUUGCAUAGUAUUUAGUAA", "pre-steady-state target cleavage rate": "0.00585 ± 0.0026"},
      {"sequence": "UCCUCCUACAGCUUGCAAAGUAUUUAGUUA", "pre-steady-state target cleavage rate": "0.00717 ± 0.0022"},
      {"sequence": "UCCUCCUACAGCUUGCUUAGUAUUUUGUUA", "pre-steady-state target cleavage rate": "0.0026 ± 0.0026"},
      {"sequence": "UCCUGGAUCAGCUUCGUUAGUAUUUAGUUA", "pre-steady-state target cleavage rate": "0.00279 ± 0.0024"},
      {"sequence": "UCCUGCUACAGCUUGGCAUAGUAUUUAGUUA", "pre-steady-state target cleavage rate": "0.00405 ± 0.0027"},
      {"sequence": "UCCUGGUACAGCAAGCAUAGUAUUUAGUAA", "pre-steady-state target cleavage rate": "0.00526 ± 0.0023"},
      {"sequence": "UCCUGCUACAGCUUGCCUAGUAUUUAGUUA", "pre-steady-state target cleavage rate": "0.0074 ± 0.0022"},
      {"sequence": "UCCUGCUACAGGUUGCAUAGUUUUUAGUUA", "pre-steady-state target cleavage rate": "0.0063 ± 0.0021"},
      {"sequence": "UCCUGGAUGUCCUUGCAAAGUAUUAAGUUA", "pre-steady-state target cleavage rate": "0.00691 ± 0.0023"},
      {"sequence": "UCCUGGUACAGCUGGCAUAGUAUUUAGUUA", "pre-steady-state target cleavage rate": "0.0121 ± 0.0031"},
      {"sequence": "UCCUGGAUGUCGAACCAUAGUAUAUAGUAA", "pre-steady-state target cleavage rate": "< 0.0001"}
    ]}
  ]
}
